Assay results reported in PubChem BioAssay (NCI).
This is part of a sample that, as a whole, favours compounds with a hit. Of some 79,000 tested, about 15% had one in any assay. Activity calls are given as the source filed them. No stated cut-off is given here; in the data, active means growth inhibition above about 70%; inactive means the rest.

How the values were obtained:
[1] = NCI Yeast Anticancer Drug Screen. Data for the wt1 strain (AID 149);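 further: 0% = growth of vehicle-treated wt1 cultures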; conditions: S. cerevisiae wt1 strain (SPY 50644) growth inhibition, active compounds read high
Summary of the method: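 Yeast wt1 strain exposed to compounds; growth inhibition measured relative to vehicle-treated controls.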

[2] = NCI Yeast Anticancer Drug Screen. Data for the rad50EPP+ strain (AID 151);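 further: 0% = growth of vehicle-treated control cultures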; conditions: S. cerevisiae rad50 mutant strain, active compounds read high
Summary of the method: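 Exposing the rad50EPP+ strain to each compound, growth was compared with vehicle-only cultures to give inhibition.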

[3] = NCI Yeast Anticancer Drug Screen. Data for the mgt1 strain (AID 153); conditions: S. cerevisiae mgt1 mutant growth inhibition, active compounds read high
Summary of the method: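 Genetically defined yeast (mgt1) treated with compound; inhibition of growth expressed against vehicle-treated controls.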

[4] = NCI Yeast Anticancer Drug Screen. Data for the rad50 strain (AID 155);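 further: 0% = growth of vehicle-only cultures of the same strain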; conditions: S. cerevisiae rad50 strain growth inhibition, active compounds read high
Summary of the method: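 Yeast carrying a defined DNA repair defect were exposed to test compounds, and growth was compared with vehicle-treated controls to give percent inhibition.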

[5] = NCI Yeast Anticancer Drug Screen. Data for the mec2-1 strain (AID 157); conditions: S. cerevisiae mec2-1 strain, active compounds read high
Summary of the method: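 Readout is yeast growth inhibition, normalised to vehicle-treated controls, in the mec2-1 strain exposed to compound.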

[6] = NCI Yeast Anticancer Drug Screen. Data for the rad14 strain (AID 159);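 further: 0% = growth of vehicle-treated control cultures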; conditions: S. cerevisiae rad14 strain growth inhibition, active compounds read high
Summary of the method: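 Yeast cells carrying a defined DNA-repair defect were exposed to compounds, and growth inhibition was calculated relative to vehicle-treated control cultures.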

[7] = NCI Yeast Anticancer Drug Screen. Data for the sgs1 mgt1 strain (AID 161);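 further: 0% = growth of cultures given vehicle only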; conditions: S. cerevisiae sgs1 mgt1 strain, active compounds read high
Summary of the method: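 Compounds are added to genetically altered yeast, and growth is compared with cultures given vehicle alone to give percent inhibition.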

[8] = NCI Yeast Anticancer Drug Screen. Data for the CLN2oe strain (AID 163);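 further: 0% = growth of vehicle-only control cultures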; conditions: S. cerevisiae CLN2oe strain, active compounds read high
Summary of the method: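 Values reflect how much compound exposure reduced yeast growth, referenced to vehicle-exposed cells. Assay organism is a strain with a defined genetic change affecting cell-cycle control.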

[9] = NCI Yeast Anticancer Drug Screen. Data for the cln2 rad14 strain (AID 165);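 further: 0% = growth equal to vehicle treated cultures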; conditions: S. cerevisiae cln2 rad14 strain, active compounds read high
Summary of the method: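 Relative to vehicle controls, growth inhibition of compound-treated cln2 rad14 yeast was recorded.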

[10] = NCI Yeast Anticancer Drug Screen. Data for the bub3 strain (AID 167); conditions: S. cerevisiae bub3 mutant strain, active compounds read high
Summary of the method: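 Compounds were applied to a genetically altered yeast strain carrying a cell-cycle control defect. Growth inhibition was scored against vehicle-treated controls.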

[11] = NCI Yeast Anticancer Drug Screen. Data for the wt2 strain (AID 169);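 further: 0% = growth of vehicle-treated yeast cultures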; conditions: S. cerevisiae wt2 strain growth inhibition, active compounds read high
Summary of the method: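 Values express reduction in yeast growth under compound treatment, referenced to vehicle-treated cells.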

[12] = NCI Yeast Anticancer Drug Screen. Data for the mlh1 strain (AID 171);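 further: 0% = growth of vehicle-treated control cultures of the same strain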; conditions: S. cerevisiae mlh1 strain growth inhibition, active compounds read high
Summary of the method: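 Steps: expose the defined-mutant yeast strain to compound; expose a parallel culture to vehicle; measure growth; express compound effect as inhibition relative to the vehicle culture.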

[13] = NCI Yeast Anticancer Drug Screen. Data for the sgs1 strain (AID 173);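 further: 0% = growth of vehicle-only control cultures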; conditions: S. cerevisiae sgs1 mutant, active compounds read high
Summary of the method: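 Treat defined-mutant yeast with compound; measure growth; calculate inhibition relative to vehicle-treated cells.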

[14] = NCI Yeast Anticancer Drug Screen. Data for the mlh1 rad18 strain (AID 175); conditions: S. cerevisiae mlh1 rad18 strain growth inhibition, active compounds read high
Summary of the method: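 Test agents were incubated with a yeast strain of defined genotype (DNA damage repair defect). Inhibition of growth was derived by comparison with vehicle-exposed cultures.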

[15] = NCI Yeast Anticancer Drug Screen. Data for the rad18 strain (AID 177); conditions: S. cerevisiae rad18 mutant growth inhibition, active compounds read high
Summary of the method: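 A genetically defined yeast mutant impaired in DNA damage repair was treated with test compounds, then its growth was measured against cultures receiving vehicle alone.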

[16] = at 5.0 µM (retest, dose inferred, filed as 0.5)
[17] = at 50.0 µM (retest, dose inferred, filed as 5.0)

Measured: growth inhibition

Cc1ccc(S(=O)(=O)NC(=O)NC2=NC(C)(C)N(c3ccc(Cl)c(Cl)c3)C(N)=N2)cc1
active: [9]; at 50.0 µM 79.4%
inactive: [1]; at 1.2 µM -2% | [1]; at 3.7 µM 1% | [1]; at 11.0 µM -1% | [1]; at 33.0 µM -1% | [1]; at 100.0 µM -3% | [2]; at 1.2 µM -2% | [2]; at 3.7 µM -3% | [2]; at 11.0 µM -1% | [2]; at 33.0 µM -2% | [2]; at 100.0 µM 4% | [3]; at 1.2 µM 0% | [3]; at 3.7 µM -1% | [3]; at 11.0 µM -4% | [3]; at 33.0 µM 1% | [3]; at 100.0 µM -5% | [4]; at 1.2 µM -2% | [4]; at 3.7 µM -4% | [4]; [16] 7% | [4]; at 11.0 µM -5% | [4]; at 33.0 µM -3% | [4]; [17] 1% | [4]; at 50.0 µM -1.3% | [4]; at 100.0 µM -4% | [5]; at 1.2 µM -2% | [5]; at 3.7 µM 2% | [5]; [16] 1% | [5]; at 11.0 µM 4% | [5]; at 33.0 µM -3% | [5]; [17] -3% | [5]; at 50.0 µM -3.35% | [5]; at 100.0 µM -3% | [6]; at 1.2 µM -1% | [6]; at 3.7 µM 0% | [6]; at 11.0 µM 1% | [6]; at 33.0 µM 1% | [6]; at 100.0 µM 0% | [7]; [16] 6% | [7]; [17] -6% | [7]; at 50.0 µM 4.25% | [8]; at 1.2 µM -9% | [8]; at 3.7 µM -5% | [8]; at 11.0 µM -5% | [8]; at 33.0 µM -1% | [8]; at 100.0 µM -11% | [9]; [16] 1% | [9]; [17] 1% | [10]; at 1.2 µM -2% | [10]; at 3.7 µM -7% | [10]; [16] 1% | [10]; at 11.0 µM -6% | [10]; at 33.0 µM -8% | [10]; [17] -1% | [10]; at 50.0 µM -23.9% | [10]; at 100.0 µM -5% | [11]; at 1.2 µM -3% | [11]; at 3.7 µM -4% | [11]; at 11.0 µM -3% | [11]; at 33.0 µM -4% | [11]; at 100.0 µM -3% | [12]; at 1.2 µM -1% | [12]; at 3.7 µM 0% | [12]; at 11.0 µM -1% | [12]; at 33.0 µM 1% | [12]; at 100.0 µM -3% | [13]; at 1.2 µM -1% | [13]; at 3.7 µM -2% | [13]; at 11.0 µM -1% | [13]; at 33.0 µM -2% | [13]; at 100.0 µM -2% | [14]; [16] 0% | [14]; [17] 47% | [14]; at 50.0 µM 2.35% | [15]; at 1.2 µM -1% | [15]; at 3.7 µM 2% | [15]; at 11.0 µM 4% | [15]; at 33.0 µM 1% | [15]; at 100.0 µM -1%

CCCCCCCCCCC(=O)Cl
active: [1]; at 100.0 µM 85% | [3]; at 100.0 µM 85% | [4]; [16] 100% | [4]; [17] 98% | [5]; [16] 100% | [5]; [17] 98% | [5]; at 100.0 µM 83% | [6]; at 100.0 µM 88% | [8]; at 100.0 µM 77% | [11]; at 100.0 µM 82% | [12]; at 100.0 µM 82% | [13]; at 100.0 µM 90% | [14]; [16] 100% | [14]; [17] 99% | [15]; at 100.0 µM 89%
inactive: [1]; at 1.2 µM 9% | [1]; at 3.7 µM -2% | [1]; at 11.0 µM -5% | [1]; at 33.0 µM -5% | [3]; at 1.2 µM -21% | [3]; at 3.7 µM -25% | [3]; at 11.0 µM -28% | [3]; at 33.0 µM -32% | [4]; at 1.2 µM 14% | [4]; at 3.7 µM 18% | [4]; at 11.0 µM 2% | [4]; at 33.0 µM 9% | [4]; at 50.0 µM 58.2% | [4]; at 100.0 µM 29% | [5]; at 1.2 µM -1% | [5]; at 3.7 µM 7% | [5]; at 11.0 µM -9% | [5]; at 33.0 µM -23% | [5]; at 50.0 µM 7.75% | [6]; at 1.2 µM -1% | [6]; at 3.7 µM -2% | [6]; at 11.0 µM -8% | [6]; at 33.0 µM 39% | [8]; at 1.2 µM -4% | [8]; at 3.7 µM -9% | [8]; at 11.0 µM -25% | [8]; at 33.0 µM -18% | [9]; [16] 36% | [9]; [17] 58% | [9]; at 50.0 µM 31.9% | [10]; at 1.2 µM -9% | [10]; at 3.7 µM -4% | [10]; [16] 16% | [10]; at 11.0 µM -34% | [10]; at 33.0 µM -33% | [10]; [17] 64% | [10]; at 50.0 µM 12.1% | [10]; at 100.0 µM 54% | [11]; at 1.2 µM 5% | [11]; at 3.7 µM 1% | [11]; at 11.0 µM -4% | [11]; at 33.0 µM -2% | [12]; at 1.2 µM 14% | [12]; at 3.7 µM 7% | [12]; at 11.0 µM 5% | [12]; at 33.0 µM 2% | [13]; at 1.2 µM 18% | [13]; at 3.7 µM 14% | [13]; at 11.0 µM 15% | [13]; at 33.0 µM 25% | [14]; at 50.0 µM -13.4% | [15]; at 1.2 µM 25% | [15]; at 3.7 µM 21% | [15]; at 11.0 µM 15% | [15]; at 33.0 µM 9%

CCCCCCc1cc(C(=O)OC/C(C)=N/NC(N)=O)c2ccccc2n1
inactive: [1]; at 1.2 µM -2% | [1]; at 3.7 µM 1% | [1]; at 11.0 µM -4% | [1]; at 33.0 µM -5% | [1]; at 100.0 µM -5% | [2]; at 1.2 µM -1% | [2]; at 3.7 µM -3% | [2]; at 11.0 µM -4% | [2]; at 33.0 µM 2% | [2]; at 100.0 µM 3% | [3]; at 1.2 µM -3% | [3]; at 3.7 µM -3% | [3]; at 11.0 µM -2% | [3]; at 33.0 µM -5% | [3]; at 100.0 µM -5% | [4]; at 1.2 µM -3% | [4]; at 3.7 µM -3% | [4]; [16] -3% | [4]; at 11.0 µM 0% | [4]; at 33.0 µM -4% | [4]; [17] 32% | [4]; at 50.0 µM 26.6% | [4]; at 100.0 µM -4% | [5]; at 1.2 µM -4% | [5]; at 3.7 µM -2% | [5]; [16] -6% | [5]; at 11.0 µM -6% | [5]; at 33.0 µM -3% | [5]; [17] 42% | [5]; at 50.0 µM -1.15%
